Where a name gives a salt, the structure may show the parent alone.
Legend:
[1] = target: IKZF1 (dCK*-IKZF1 fusion in HEK293FT) (UniProt Q13422); experiment: inhibition of IKZF1 HTRF signal (DMSO = 0%, pomalidomide 10 uM = 100%); higher = lower IKZF1 protein level; conditions: compound concentration: 5 uM, overnight (~20 h)
Summary of the method: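 Compound was tested at 5 μM in single wells on HEK293FT cells (2000/well, 384-well) stably carrying an IKZF1 fusion, overnight at 37 °C. Total IKZF1 was measured in lysates with a commercial HTRF antibody kit as the background-subtracted 665/620 nm time-resolved FRET ratio. The reported figure is percent inhibition of IKZF1 signal, scaled per plate between vehicle and a reference degrader. The vehicle anchor was 0% and the degrader anchor 100%.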

[2] = system: HEK293FT dCK*-only; experiment: relative growth in counter assay (no AraC = 100%, AraC + DMSO = 0%); higher = more growth rescue independent of IKZF1; conditions: compound concentration: 5 uM; AraC concentration: 0.3 uM; overnight pretreatment + 4 days AraC
Summary of the method: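 For this counter assay, relative growth was normalised on each plate to two kinds of reference wells. HEK293FT cells expressing only an engineered kinase construct (300/well, 384-well) were treated with 5 μM compound 2 h after seeding, then after overnight at 37 °C with a nucleoside suicide substrate at 0.3 μM plus medium for 4 days. On day 5, Hoechst 33342-stained nuclei were counted by imaging, taking wells without suicide substrate as 100% and substrate plus vehicle as 0%.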

[3] = system: HEK293FT dCK*-IKZF1; experiment: relative growth recovery (pomalidomide 10 uM = 100%, DMSO = 0%); higher = more growth rescue (IKZF1 fusion degradation); conditions: compound concentration: 5 uM; AraC concentration: 0.3 uM; overnight pretreatment + 4 days AraC
Summary of the method: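 HEK293FT cells stably expressing an engineered deoxycytidine kinase–IKZF1 fusion were seeded at 300 per well in 384-well plates and given 5 μM compound 2 h later. After overnight incubation at 37 °C, a nucleoside suicide substrate at 0.3 μM was added with medium for 4 days, and on day 5 Hoechst 33342-stained nuclei were counted by whole-well imaging. Growth recovery was normalised per plate between a reference degrader and vehicle, set to 100% and 0% respectively, and the values are means of duplicates run on different days.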

Chain of IKZF1 (dCK*-IKZF1 fusion in HEK293FT) (Q13422 whole entry, looked up, the tested form may be a part): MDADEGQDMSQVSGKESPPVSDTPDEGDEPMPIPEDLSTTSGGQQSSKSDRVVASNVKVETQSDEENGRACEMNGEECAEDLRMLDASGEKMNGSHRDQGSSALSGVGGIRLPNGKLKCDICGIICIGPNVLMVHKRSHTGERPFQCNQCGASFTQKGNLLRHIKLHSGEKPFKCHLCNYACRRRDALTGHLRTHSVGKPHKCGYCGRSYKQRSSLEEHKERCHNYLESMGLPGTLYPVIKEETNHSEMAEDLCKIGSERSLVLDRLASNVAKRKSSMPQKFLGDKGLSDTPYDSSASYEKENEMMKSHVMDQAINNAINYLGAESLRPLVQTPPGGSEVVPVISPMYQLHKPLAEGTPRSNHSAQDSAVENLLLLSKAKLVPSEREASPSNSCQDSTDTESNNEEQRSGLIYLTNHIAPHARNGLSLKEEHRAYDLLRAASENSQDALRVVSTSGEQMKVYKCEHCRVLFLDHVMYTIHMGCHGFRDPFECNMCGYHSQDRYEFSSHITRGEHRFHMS

| SMILES | inhibition of IKZF1 HTRF signal [1] | relative growth in counter assay [2] | relative growth recovery [3] |
| --- | --- | --- | --- |
| CCSc1ccc2c(c1)N(CCCN1CCN(C)CC1)c1ccccc1S2 [thiethylperazine] | 24.1% | -4.22% | 1.55% |
| CCCCOC(=O)c1ccc(N)cc1 | -30.3% | -2.73% | -0.295% |
| NC(=O)c1nnn(Cc2cc(Cl)c(C(=O)c3ccc(Cl)cc3)c(Cl)c2)c1N [carboxyamidotriazole] | -49.1% | -4.77% | -2.6% |
| c1ccc(-c2ccc(C(c3ccccc3)n3ccnc3)cc2)cc1 (stereo not drawn) | 17.6% | 3.99% | -0.555% |
| CC1(C)Oc2ccc(C#N)cc2[C@@H](N2CCCC2=O)[C@@H]1O.CC1(C)Oc2ccc(C#N)cc2[C@H](N2CCCC2=O)[C@H]1O [levcromakalim] | -32.9% | 4.22% | -0.84% |
| CC1(C)Oc2ccc(C#N)cc2[C@H](N(Cc2ncc[nH]2)c2ccc(Cl)cc2)[C@H]1O | -30.7% | -4.85% | 1.01% |
| CCCCCCC[N+](CC)(CC)CCCCc1ccc(Cl)cc1 [clofilium] | -21.8% | -3.59% | -1.53% |
| CN(C)CC/C=C1/c2ccccc2Sc2ccc(Cl)cc21 | -9.91% | 11.5% | -0.74% |
| CC1(C)C(/C=C/C=C/C=C/C=C2/N(CCCCS(=O)(=O)[O-])c3ccc4ccccc4c3C2(C)C)=[N+](CCCCS(=O)(=O)[O-])c2ccc3ccccc3c21 [Cardiogreen] | -28.9% | -5.7% | 0.4% |
| CN[C@H]1CC[C@@H](c2ccc(Cl)c(Cl)c2)c2ccccc21 [Sertraline HCl] | 18.8% | -7.81% | -6.62% |
| O=C(Nc1nc(-c2cc(Cl)cs2)c(N2CCN(C3CCCCC3)CC2)s1)c1cnc(N2CCC(C(=O)O)CC2)c(Cl)c1 [Avatrombopag] | -35.6% | -3.51% | 1.31% |

Source: the supplement of paper PMC12340641
